# High-throughput results as filed in PubChem.
# Eya2 inh – blocks the phosphatase activity of human Eya2. Potency, µM (titrated, usually from 76.9 µM), most hits filed as inhibitors. AID 488837. hit rate 0.006% among 330,000. recombinant Eya2, OMFP fluorescence dephosphorylation (OMFP is methylfluorescein phosphate). O00167
#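 Eya2 protein (added as 0.2 uM solution) was preincubated with compound for 10 min at ambient temperature in 50 mM HEPES pH 7.5, 50 mM NaCl, 5 uM MgCl2, 0.05% BSA, 1 mM DTT. OMFP (added at 50 uM) then reacted 10 min; fluorescence read at 485/525 nm.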
# TrxR1 substrate – is turned over as a substrate by rat TrxR1. purified TrxR1 substrate turnover, NADPH consumption readout. Potency, µM (highest dose often 114 µM). hit rate 0.01% among 390,000; further: nearly all actives have a fitted effect of over 50% in size
#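 Rat TrxR1, dispensed at 90 nM, was prereduced with 400 uM NADPH (final) for 5 min at ~22 deg C, then incubated with compound 15 min before 400 uM selenite. A first-read NADPH fluorescence drop versus no-compound background flagged substrates.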
# GALK inhibitor – galactokinase (human) inhibition; P51570; Purified GALK, Kinase-Glo residual ATP luminescence; Potency, µM (titrated, usually from 57.5 µM), most hits filed as inhibitors; hit rate 0.007% among 270,000
#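 Compounds were pin-transferred into ATP buffer (35 uM final), then GALK plus galactose (5 nM, 100 uM final) was added. After 1 h at room temperature, Kinase-Glo Plus was added and luminescence read after 10 min.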
# TrxR1 inh – inhibitors of rat thioredoxin reductase 1. O89049. recombinant rTrxR1, NADPH fluorescence consumption, selenite substrate. Potency, µM (top dose mostly 114 µM), hits mostly inhibitors. hit rate 1% among 390,000. AID 588453; further: nearly all actives have a fitted effect of over 65% in size
#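 Rat TrxR1 (90 nM in the dispensed reagent) was pre-reduced with 400 uM NADPH for 5 min at room temperature, then incubated with compound for 15 min. After 400 uM selenite was added, NADPH fluorescence (Ex 340/Em 450 nm) was followed for 8 min.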
# RGS4 inhibitor – inhibitors of human regulator of G protein signaling 4. P49798. Transcreener GDP fluorescence polarization, RGS4-accelerated GTP hydrolysis. Potency, µM (highest dose often 114 µM), usual class: inhibitors. hit rate 0.039% among 390,000. AID 504845; further: nearly all actives have a fitted effect of over 75% in size
# Target sequence (P49798 whole entry, looked up): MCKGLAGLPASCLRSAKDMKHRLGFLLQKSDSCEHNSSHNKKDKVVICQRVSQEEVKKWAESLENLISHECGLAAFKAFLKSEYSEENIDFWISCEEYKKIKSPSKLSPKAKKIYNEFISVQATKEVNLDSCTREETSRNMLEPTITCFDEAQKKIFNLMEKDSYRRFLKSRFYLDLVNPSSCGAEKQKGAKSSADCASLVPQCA
#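 MLSMR compounds (23 nl, pin-transferred) preincubated 10 min at room temperature with a 500nM (2x) first reagent, then RGS4 at 900nM (2x) plus Transcreener GDP mix added; fluorescence polarization (620/688 nm) read before and after 90 min at 30 °C.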
# USP2a block – inhibitors of human ubiquitin-specific protease USP2a | USP2 core, Ub-CHOP2 coupled fluorogenic reporter, 485/531 | hit rate 0.01% among 330,000 | O75604 | Potency, µM (series often up to 38.3 µM), hits mostly inhibitors | AID 463254
#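 Cell-free coupled assay: 10nM USP2 core preincubated 30min RT with compound in Tris-HCl pH 8.0/CaCl2/CHAPS buffer, then 25nM Ub-CHOP2 and 25nM reporter substrate; fluorescence (Ex 485/Em 531) read after 60min RT, normalized to NEM inhibition, concentration-response curves fitted.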
# Hits are given with their value; n = inactive; u = inconclusive; x = not tested or not shown; [ ] = another dose, or the depositor's remark. This is a sample that favours compounds with a hit; in the whole collection about 1% have one here. The call rests on the fitted dose curve; in most records, active means well fitted curve in the direction sought with a large enough effect; inconclusive means small, poorly fitted or top-dose-only effect, or another doubt; inactive means no such curve, though single readings can be large; an effect the other way counts as inactive or inconclusive.
SMILES,Eya2 inh,TrxR1 substrate,GALK inhibitor,TrxR1 inh,RGS4 inhibitor,USP2a block
COc1cc2nc(N3CCCN(C)CC3)nc(NC3CCN(C)C3)c2cc1OC (stereo not drawn),x,n,x,n,x,x
N#C/C(=C\c1ccc(-c2cc(Cl)ccc2Cl)o1)C(=O)Nc1cccc2ncccc12,n,n,x,u,3µM,x
Nc1cc([N+](=O)[O-])cc(N)c1N,x,n,x,n,x,x
OC1=C(O)c2nc3cc(C(F)(F)F)ccc3nc21,n,n,n,2µM,n,n
CC(=O)Nc1ccc(C(=O)Nc2nc(-c3ccccn3)cs2)cc1,n,n,n,50.1µM,u,n
CN1CCN(Cc2c(O)ccc3cc(Br)ccc23)CC1,n,n,n,35.5µM,n,n
COc1cccc(NC(=O)c2ccccc2OCC(=O)Nc2ccc(Br)cc2)c1,x,n,x,n,x,x
O=[N+]([O-])c1ccc(/C=C/c2ccnc3ccccc23)c([N+](=O)[O-])c1,x,n,x,n,x,x
COC(=O)C1=C(C)NC(=O)/C1=C\N(C)C,n,n,n,16µM,n,n
Cc1ccc2ccccc2[n+]1CCCCI,x,n,x,n,x,x
Cc1cc(C)c2nc(N3CCCN(C(=O)c4ccco4)CC3)c(C#N)cc2c1,n,n,n,10µM,u,n
CN(C)c1ccc(C2Nc3cccc4cccc(c34)N2)cc1,n,n,n,n,n,n
CC(=O)Nc1ccc(S(=O)(=O)O)c2cc(S(=O)(=O)O)c(N=Nc3ccc(N=Nc4ccc(S(=O)(=O)O)cc4)c4ccc(S(=O)(=O)O)cc34)c(O)c12,x,n,x,n,x,x
CCOC(=O)c1cc(OC(=O)c2cccs2)n(-c2ccccc2)n1,n,n,n,22µM,n,n
COC(=O)N1CCN(/[N+]([O-])=N/Oc2ccc([N+](=O)[O-])cc2[N+](=O)[O-])CC1,x,n,x,u,n,x
COC(=O)c1cccc(Cn2c(Cl)c(/C=N/NC(=O)c3ccco3)sc2=O)c1,n,n,n,40µM,n,n
O=[n+]1c2c(n([O-])c3cc(F)c(F)cc31)CCCC2,n,n,n,3.5µM,n,n
CC[C@@H](C)[C@H](NC(=O)OC(C)(C)C)c1nnc(S(=O)(=O)Cc2cc(C)ccc2C)o1,n,n,n,1.1µM,u,n
COc1ccc(-c2nc3ccc(NC(C)=O)cc3c(=O)n2Cc2ccccc2)cc1COc1ccc(NC(C)=O)cc1,x,n,x,20µM,n,x
COc1ccc(NC(=O)c2cccc(N3C(=O)c4cccc([N+](=O)[O-])c4C3=O)c2)cc1,n,n,n,n,n,n
COc1ccc(C2Nc3cccc4cccc(c34)N2)cc1,n,n,n,u,n[11.4 µM],n
CCOC(=O)Nc1ccc2c(c1)N(C(=O)CCN(CC)CC)c1ccccc1S2=O (stereo not drawn),n,n,n,28µM,n,n
Cc1ccccc1NCc1ccc(O)c2ncccc12,n,n,n,0.63µM,n,n
CN(C)Cc1cc(O)c(CN(C)C)cc1O,n,n,x,14µM,n,n
CSc1ccc(CCNC(=O)c2ccc(-n3c(C)cc4c3CCCC4)cc2)cc1,x,n,x,n,n,x
SMILES,Eya2 inh,TrxR1 substrate,GALK inhibitor,TrxR1 inh,RGS4 inhibitor,USP2a block
O=C(N/N=C/C=C/c1ccco1)/C(=C/c1ccccc1)NC(=O)c1ccccc1,n,n,n,20µM,u,n
CC(=O)c1sc2nc(-c3ccco3)ccc2c1N,n,n,n,10µM,n,n
O=C(CCl)N1N=C(c2ccco2)CC1c1cccs1 (stereo not drawn),n,n,n,2µM,n,n
Oc1ccc(CNc2ccccc2)c2cccnc12,n,n,n,u,n,n
C1=C(c2ccccc2)Nc2nnnn2C1,n,n,n,79.4µM,n,n
COc1ccccc1NC(=S)NC(=O)C(C)(C)C,n,n,n,12.6µM,n,n
CCOC(=O)c1ccc(N(C(=O)c2ccccc2)c2ccccc2)cc1,x,n,x,n,x,x
O=C(CCl)Nc1cccc(S(=O)(=O)NC2=NCCC2)c1,n,n,n,28µM,n,n
Cn1c(=O)c(C(=O)CCl)c(N)n(CC2CC2)c1=O,n,n,x,14.1µM,n,n
